Assay results published in PubChem BioAssay (NCATS).
Records with an inconclusive call do not appear. Calls of active or inactive are those of the source. Calls follow the shape of the dose curve; as a rule, active = well fitted curve in the direction sought with a large enough effect; inconclusive = small, poorly fitted or top-dose-only effect, or another doubt; inactive = no such curve, though single readings can be large; an effect the other way counts as inactive or inconclusive.

Columns and labels:
[1] = qHTS for ATAD5 Agonist screened against the NCATS CANVASS Library (AID 1347367);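 also: luciferase reporter driven by ATAD5 which rises upon DNA damage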
How it was run: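 Luciferase reporter under ATAD5 control, stably integrated in HEK293T cells (2000/well). Compounds (11 points) incubated 16 h at 37C; viability read first by CellTiter-Fluor, then luminescence reporting ATAD5 activation. MMS positive control.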

[2] = G06 Cancer Cell Toxicity qHTS against the NCATS CANVASS Library (AID 1347368); also: series mostly up to about 46 µM; nearly all actives have a fitted effect of over 60% in size
How it was run: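 Quantitative HTS in G06 cells (dog glioma): 72 hr treatment, 11 concentrations, then ATP-based luminescent viability readout; bortezomib 0.1 nM–4.6 uM final as reference.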

[3] = MCF7 Cancer Cell Toxicity qHTS against the NCATS CANVASS Library (AID 1347369); conditions: outcome: dose series up to 46 µM
How it was run: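 MCF7 cells (500/well) were exposed 72 h at 37 °C to compounds in an 11-point series. Viability was read as ATP content by CellTiterGlo luminescence.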

[4] = qHTS for ATAD5 Antagonist screened against the NCATS CANVASS Library (AID 1347370);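 also: HEK293T cells carrying an ATAD5 luciferase reporter co-treated with 10 µM 5-fluorouridine; series mostly up to about 46 µM; nearly all actives have a fitted effect of over 65% in size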
Excerpt: (§1) Natural products and their derivatives continue to be wellsprings of nascent therapeutic potential. However, many laboratories have limited resources for biological evaluation, leaving their previously isolated or synthesized compounds largely or completely untested. To address this issue, the Canvass library of natural products was assembled (https://tripod.nih.gov/canvass), in collaboration with academic and industry researchers, for quantitative high-throughput screening (qHTS) across a diverse set of cell-based and biochemical assays. […] The library was formatted into 1536-well plates and evaluated in 50 qHTS (in an 11-pnt concentration series) bioassays with broad scope of disease-relevant mechanisms. The resulting data set from 50 different assays was then systematically analyzed to identify overall trends and specific natural products with interesting biological activities. […] Luminescence intensity is proportional to ATAD5 expression. […]
ATAD5 Agonist assay protocol: 1. […] A first readout of fluorescence signal was acquired via the ViewLux (PerkinElmer) plate reader using filter sets for AFC (380-400nmEx/505Em) and 1 second exposure setting. […] 8.#A second readout of luminescence signal was acquired via the ViewLux plate reader using a clear emission filter, 10 second exposure setting.

[5] = J3T Cancer Cell Toxicity qHTS against the NCATS CANVASS Library (AID 1347371); conditions: outcome: dose series up to 46.1 µM
Excerpt: as §1, with “This assay uses ATP (luminescence) content” for “Luminescence intensity is proportional”, “measure the cytotoxiciy of compounds on J3T dog glioma cancer cell line.” for “ATAD5 expression.”
Cancer Cell Toxicity qHTS protocol: for cell lines G06, J3T, and SDT. […] Luminescence signal was acquired via the ViewLux plate reader (PerkinElmer) using a clear emission filter, 2 sec exposure, and 1x binning settings.

[6] = target: Nuclear receptor subfamily 1 group I member 3 (Homo sapiens) (UniProt Q14994); assay: qHTS for Constitutive Androstane Receptor (CAR) Antagonist screened against the NCATS CANVASS Library (AID 1347372);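 also: cells stimulated with 50 nM CITCO agonist so inhibition reflects antagonism; luciferase from CYP2B6 promoter reporter driven by hCAR in HepG2 cells; series mostly up to about 46 µM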
Chain of Nuclear receptor subfamily 1 group I member 3 (Homo sapiens) (Q14994 whole entry, looked up): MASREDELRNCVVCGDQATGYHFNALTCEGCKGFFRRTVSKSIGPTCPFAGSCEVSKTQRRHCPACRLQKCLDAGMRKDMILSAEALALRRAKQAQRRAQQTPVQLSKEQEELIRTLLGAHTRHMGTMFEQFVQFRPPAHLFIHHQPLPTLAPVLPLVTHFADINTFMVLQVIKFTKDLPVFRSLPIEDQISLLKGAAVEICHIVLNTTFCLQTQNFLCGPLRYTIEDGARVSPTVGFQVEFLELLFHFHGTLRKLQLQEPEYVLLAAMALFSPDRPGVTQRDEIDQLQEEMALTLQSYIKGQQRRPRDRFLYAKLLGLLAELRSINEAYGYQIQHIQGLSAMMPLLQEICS
Excerpt: Natural products and their derivatives continue to be wellsprings of nascent therapeutic potential. However, many laboratories have limited resources for biological evaluation, leaving their previously isolated or synthesized compounds largely or completely untested. To address this issue, the Canvass library of natural products was assembled (https://tripod.nih.gov/canvass), in collaboration with academic and industry researchers, for quantitative high-throughput screening (qHTS) across a diverse set of cell-based and biochemical assays. […] The library was formatted into 1536-well plates and evaluated in 50 qHTS (in an 11-pnt concentration series) bioassays with broad scope of disease-relevant mechanisms. The resulting data set from 50 different assays was then systematically analyzed to identify overall trends and specific natural products with interesting biological activities. […]
Material: A double-stable (hCAR and CYP2B6-2.2kb) transfected cell line, derived from human hepatoma (HepG2) cells, was utilized for the duration of the quantitative high-throughput screens. […] A first readout of fluorescence signal was acquired via the ViewLux (PerkinElmer) plate reader using a FITC dichroic mirror, excitation 405/10 nm filter, and emission 540/25 nm filter; and using 65 light energy, 1 second exposure, and 2x binning settings. […]

[7] = 10-beta competent E. coli microbial cell viability qHTS against the NCATS CANVASS Library (AID 1347376); also: series mostly up to about 46 µM
How it was run: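 Overnight 37C exposure of 10-beta E. coli (0.2 OD) to an 11-point concentration series; ATP-based luminescence after 20 min room-temperature reagent incubation; daunomycin as control.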

[8] = target: Nuclear receptor subfamily 1 group I member 3 (Homo sapiens) (UniProt Q14994); assay: qHTS for Constitutive Androstane Receptor (CAR) Agonist screened against the NCATS CANVASS Library (AID 1347373);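 also: every well also contained 1.5 µM PK11195 alongside the test compound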
How it was run: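 In an 11-point concentration series, compounds were incubated 24hr with HepG2 cells carrying hCAR and a CYP2B6-2.2kb reporter, with PK11195 at 1.5uM final. A CellTiter-Fluor viability read preceded the ONE-Glo luminescence read.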

[9] = qHTS for Hypoxia signaling pathway (HIF-1) antagonists against the NCATS CANVASS Library (AID 1347374);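 also: HRE-bla ME-180 cells stimulated with cobalt chloride to stabilize HIF-1alpha; series mostly up to about 38 µM; nearly all actives have a fitted effect of over 60% in size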
How it was run: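 Beta-lactamase reporter under HRE control in ME-180 cells; CoCl2 stimulus (60 uM solution as added), compounds 11-pt qHTS, 17 h 37C. CCF4 dye 2 h RT, 460/530 nm emission. CellTiter-Glo viability in same wells.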

[10] = qHTS for Hypoxia signaling pathway (HIF-1) agonists against the NCATS CANVASS Library (AID 1347375)
How it was run: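 An HRE-beta-lactamase ME-180 line is exposed for 17 h to an 11-point compound series, then read by CCF4-AM FRET. Cytotoxicity is measured in parallel in the same wells with CellTiter-Glo, and autofluorescence is checked separately.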

Measured: outcome

CC1=C2C(=O)O[C@@H](c3ccoc3)[C@]2(C)CCC1
inactive: [1] | [2] | [3] | [4] | [5] | [6] | [7]

C/C=C/C=C/C(CC(=O)O)Nc1ccc(C=O)cc1 (configuration not stated)
inactive: [1] | [2] | [3] | [4] | [5] | [6] | [8] | [9] | [10] | [7]
